Shiga toxin inh = Shiga toxin inhibition | inhibition, % at 38.7 µM | 9.2% of 290,000 active | Vero cells, Shiga toxin protein synthesis inhibition reporter; in the data active means inhibition mostly above about 28%, no sharp cut-off; inactive means mostly below about 43%; further: 0% is about no effect
NS1 inh = influenza NS1 inhibition | AID 2326 | Potency, µM (top dose mostly 46.1 µM), without a hit: at the highest dose activity, positive = more growth | 0.4% of 270,000 active; calls by dose curve; further: potency means the concentration at half of the fitted maximal effect; actives are rising curves; nearly all actives have a fitted effect of over 50% in size
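Read-out: OD600 growth recovery of NS1-expressing budding yeast. Cells grown overnight at 30C in -URA glucose medium, washed, resuspended and diluted 1:100 in 2% galactose assay medium, pH 6.0. Same strain lacking NS1 served as positive control.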
Sm TGR inh = S. mansoni TGR enzyme inhibition; Q962Y6; purified TGR, DTNB reduction, TNB absorbance 405 nm; Potency, µM (series often up to 114 µM), for inactives: at the top dose activity change, negative = inhibition, actives largely listed as inhibitors; 3% of 360,000 active; AID 485364; further: potency means the concentration at half of the fitted maximal effect; on the % scale 0 is the no-effect control and ±100 the full control effect; nearly all actives have a fitted effect of over 60% in size
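TGR 20 nM + NADPH 100 uM (dispensed conc.), cpd preinc 15 min RT; start with NADPH (500 uM addition) then DTNB (15 mM addition). Kinetic TNB absorbance, 405 nm filter. Four-parameter Hill fit across titration.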
Pf growth 96h = inhibits malaria parasite growth, 96 h | 6.9% of 320,000 active | Potency, µM (top dose mostly 28.7 µM), for the others: at the highest dose activity change, negative = inhibition, usual class: inhibitors | P. falciparum luciferase reporter growth, 96 h | AID 504834; further: potency means the concentration at half of the fitted maximal effect; on the % scale 0 is the no-effect control and ±100 the full control effect
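Luminescence readout: decreased luciferase signal marks inhibited growth of reporter-expressing P. falciparum in infected red cells (2% hematocrit, 0.05% parasitemia final), exposed to compound two generations (96 h, 37 C, 5% CO2).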
CHX counter = counter-screen hit for Shiga toxin inhibitors, cycloheximide; 12% of 300,000 active; max response, %; cell reporter, cycloheximide protein synthesis inhibition counterscreen; in the data active means max response mostly above about 13%, no sharp cut-off; inactive means mostly below about 14%; further: read at 38.3 µM for the half of the compounds with a filed dose; 0% is about no effect
Pf growth 48h = P. falciparum growth inhibition at 48 hours (one generation); P. falciparum luciferase growth in erythrocytes, 48 h; Potency, µM (series often up to 28.7 µM), inactives show top-dose activity change, negative = inhibition, actives largely listed as inhibitors; 5.9% of 310,000 active; AID 504832; further: potency means the concentration at half of the fitted maximal effect; on the % scale 0 is the no-effect control and ±100 the full control effect
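Here the parasites carry a stable luciferase gene and grow inside erythrocytes in Albumax-based RPMI medium with compound for one erythrocytic cycle. Activity is scored as loss of luminescent signal.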
* hit, by the source's call; i = inactive; ? = inconclusive; / = no result shown; ! = not confirmed by another sample; [ ] = dose if it differs, or a comment. An excerpt weighted towards active compounds, which were near 21% of everything screened. Unless noted, the call rests on the fitted dose curve; in most records, active means well fitted curve in the direction sought with a large enough effect; inconclusive means small, poorly fitted or top-dose-only effect, or another doubt; inactive means no such curve, though single readings can be large; an effect the other way counts as inactive or inconclusive.

SMILES	Shiga toxin inh	NS1 inh	Sm TGR inh	Pf growth 96h	CHX counter	Pf growth 48h
Cc1nc2ncnn2c(C)c1CCC(=O)N1CCN(c2cccc(Cl)c2)CC1	/	/	6.9%	/	/	/
Cc1cccc(CC(C)NC(=O)c2cc(COc3ccc(C)c(C)c3)on2)n1 (stereo not drawn)	97.8*	-49.8%	12.6%	1.5%	77.1*	?
CC1Sc2ccc(S(=O)(=O)N3CCC(C(=O)NCc4ccc(Cl)cc4)CC3)cc2NC1=O (stereo not drawn)	9.9	-2.4%	2.7%	15.4%	1.0	10.4µM*
Cc1cc(C)nc(CCNC(=O)c2cc(COc3c(C)cccc3C)on2)n1	-18.3	-15.8%	-0.1%	0.5%	16.1*	-3.5%
Cc1cc(O)c(NC(=O)c2ccc(Br)o2)cc1C	65.8*	-10.1%	-10.8%	118.5%	46.1*	11.7µM*
CCc1nc(SCc2ccc(F)cc2)n[nH]1	88.1*	4.5%	/	-3.0%	31.2*	35.6%
COc1ccccc1NC(=O)c1oc2ccc(C)cc2c1C	101.1	-4.7%	0.0%	/	34.4*	11.3%
CCCOc1ccc(/C=C2\SC(N)=NC2=O)cc1OC	21.8	7.7%	-3.3%	21.7%	-1.0	-5.5%
[O-]/[N+](=C\c1ccc(F)cc1)c1ccccc1	5.9	-16.9%	-2.1%	/	18.0*	33.2%
Cc1ccc(NC(=O)C2CCN(S(=O)(=O)c3ccc4c(c3)NC(=O)C(C)S4)CC2)cc1C (stereo not drawn)	-6.4	28.3%	-1.8%	?	7.9	10.4µM*
COc1cccc(NC(=O)[C@H](C)NC(=O)N2CCn3c2nc2ccccc23)c1	-4.1	-12.8%	3.0%	?	9.6	?
Cn1c2c(c(=O)n(C)c1=O)[C@@]1(C(=O)Nc3ccccc31)C(C#N)=C(N)O2	-13.8	-27.4%	?	13.1µM*	1.8	?
O=c1[nH]c(SCc2cccc([N+](=O)[O-])c2)nc2[nH]ncc12	28.4	6.3%	7.6%	?	-3.8	-20.3%
COc1ccccc1NC(=O)CC1SC(=N)N(c2ccccc2)C1=O (stereo not drawn)	-3.8	7.0%	/	7.4%	-4.6	?
CC1=NN(C(N)=S)C(=O)C1N=Nc1c(C)cc(C)cc1C (stereo not drawn)	-12.6	-130.9%	-16.9%	4.15µM*	2.5	/
CC(=O)Nc1ccc(NC(=O)C2CCCCC2C(=O)O)cc1 (stereo not drawn)	14.2	3.2%	1.4%	5.1%	8.1	11.5%
O=C(NCCc1ccccc1)c1cccc(Br)c1	78.9*	-42.1%	5.6%	11.5%	39.0*	145.6%
CCOC(=O)c1c[nH]c2c(Cl)c(Cl)ccc2c1=O	-20.3	2.3%	-3.0%	-33.6%	-1.4	-1.1%
Cc1ccc(OC(=O)COc2ccccc2C)cc1	-3.5	-50.1%	-3.6%	14.9%	-2.6	-1.6%
CC(C)N(c1ccccc1)c1ccc(NC(=O)CCl)cc1	-7.3	/	14.1µM*	10.4µM*	0.5	10.4µM*
O=[N+]([O-])c1cccc(-c2ccc(/C=N/Nc3nc(N4CCCCC4)nc(N4CCCCC4)n3)o2)c1	-12.7	/	0.4%	11.1%	5.9	2.33µM*
CN1C(=O)c2[nH]nc(-c3ccc(F)cc3)c2C1c1cccc(O)c1 (stereo not drawn)	/	/	-8.5%	/	/	/
CCOc1ccc(NC(=O)CCC(=O)c2ccc(OC)cc2)cc1	-8.1	-13.7%	-20.5%	-4.1%	-2.5	44.2%
Cc1ccc(NS(=O)(=O)c2c(C)[nH]c(C)c2C(=O)N2CCCCC2)cc1Cl	-5.0	1.1%	0.8%	36.8%	7.3	17.5%
CCn1c(CNC(=O)c2cccs2)nnc1SCC(=O)Nc1ccc(Cl)cc1	-4.7	2.5%	-19.5%	9.28µM*	1.3	10.4µM*
SMILES	Shiga toxin inh	NS1 inh	Sm TGR inh	Pf growth 96h	CHX counter	Pf growth 48h
CCOc1ccccc1OCCCC(=O)ON=C(N)c1ccccc1	/	/	-22.2%	34.2%	/	15.6%
CSc1ccccc1C(=O)NCc1ccc(C)cc1	25.2	-2.6%	/	-18.5%	11.1	12.1%
CCN(CC)c1cc(C)c(C#N)c2nc3ccccc3n12	-3.7	2.2%	23.4%	?	-2.2	5.86µM*
CCCn1nc2cc(C(=O)NC3CCc4ccccc43)ccc2c1OCC (stereo not drawn)	33.3	-20.7%	-14.0%	?	-0.2	11.7µM*
Clc1ccc(CSc2nnc(-c3cccnc3)o2)cc1	-9.7	-50.9%	-8.9%	44.4%	19.6	8.7%
Nc1nc(N)c(N=O)c(OCC2CCCCC2)n1	40.7*!	-9.3%	2.1%	?	21.3*	?
CCOC(=O)C1(CC2CCCCO2)CCN(C(=O)Nc2ccccc2SC)CC1 (stereo not drawn)	9.6	-4.2%	5.9%	11.7µM*	-2.0	?
COc1ccc(CNC(=O)c2ccc3c(c2)N(Cc2ccccc2F)C(=O)c2ccccc2S3=O)cc1 (stereo not drawn)	/	/	-0.6%	/	/	/
O=C(CN1CCOCC1)N/N=C/C=C/c1ccccc1	10.7	/	-15.6%	18.0%	25.2*	-0.9%
CCc1ccc(NC(=O)C(C)Sc2nc(-c3ccco3)c(C#N)c(=O)[nH]2)cc1 (stereo not drawn)	3.6	9.5%	39.8µM*	18.8%	4.2	12.2%
COc1cccc(-n2c(N)c(-c3nc4ccccc4[nH]3)sc2=S)c1	20.9	/	-0.5%	4.8%	12.0	-12.3%
CCn1c(=O)c(=O)n(CC)c2cc(S(=O)(=O)Nc3cc(C)ccc3C)ccc21	-2.1	19.5%	-8.4%	?	-3.9	-6.2%
Cc1cc(C)c2c(N)c(C(=O)NN)sc2n1	77.5*	15.4%	2.1%	?	45.0*	?
Cc1noc(C)c1CSc1nnc(-c2cc(Cl)ccc2Cl)n1N	14.9	3.0%	-4.5%	39.9%	-3.7	20.9%
CC(C)c1ccc(Nc2nc(NCc3ccco3)nc(N3CCOCC3)n2)cc1	-11.1	-54.8%	7.2%	32.8%	1.6	13.1µM*
O=C1C=C(c2cccc(Cl)c2O)C[C@@H](c2ccc(Cl)cc2)C1	/	/	-21.4%	1.47µM*	/	2.94µM*
CN(C)CCCN1c2ccccc2Sc2ccccc21	-14.0	-13.2%	-1.6%	?	-3.1	?
Cc1ccc(C(c2c(O)cc(C)n(Cc3ccco3)c2=O)N2CCC(C)CC2)cc1 (stereo not drawn)	/	/	10µM*	/	/	/
CCCCOc1ccc(CSCCN)cc1Cl	73.2*	-5.1%	-0.7%	0.0%	22.8*	37.1%
CCN(Cc1ccccc1)C(=O)c1ccc(C(=O)N(CC)Cc2ccccc2)cc1	-12.2	-9.3%	-20.2%	?	-2.0	6.9%
O=C(c1cnc(N2CCN(c3ccccn3)CC2)c2ccccc12)N1CCN(c2cccc(Cl)c2)CC1	16.4	/	-4.0%	-18.3%	-0.6	9.28µM*
CCCCCCCNC(=O)C1(CC2CC(c3ccc(Cl)cc3)=NO2)CCN(C(=O)Cc2ccc(F)cc2)CC1 (stereo not drawn)	-0.5	11.0%	8.2%	11.7µM*	2.2	1.2%
Cc1cc(C)n(CC(C)NC(=O)c2cc(COc3c(F)cccc3F)on2)n1 (stereo not drawn)	-10.9	1.4%	-7.8%	i	4.7	-9.8%
CCOC(=O)N1CCN(C(=O)Nc2ccc3nc(-c4ccccn4)c(-c4ccccn4)nc3c2)CC1	-3.0	5.5%	-2.9%	-13.1%	0.6	-11.9%
